# High-throughput results: PubChem, National Center for Advancing Translational Sciences (NCATS)
# NPC1 prom act – NPC1 promoter activation; Huh7 NPC1 promoter luciferase reporter, 24 h; Potency, µM (highest dose often 9.22 µM), hits mostly activators; actives 2.4% (n = 320,000); AID 485313; note: nearly all actives have a fitted effect of over 60% in size
#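 Stable NPC1-promoter luciferase Huh7 line; cpd (DMSO) 24 h, 37 °C, 5% CO2; Amplite luciferase reagent 10 min RT; luminescence readout. qHTS format.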
# ELG1 genotox – inducers of genotoxicity in HEK293T ELG1-luciferase cells; HEK293T ELG1-luciferase reporter, luminescence, 16 h; Potency, µM (titrated, usually from 46 µM), hits mostly activators; actives 1.3% (n = 330,000); AID 504466; note: nearly all actives have a fitted effect of over 60% in size
#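 HEK293T cells expressing luciferase-tagged ELG1 were treated with compound or DMSO for 16 hr at 37°C. Luciferase activity was then read after 30 min with ONE-Glo at room temperature; rising signal flags genetic stress.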
# FLuc counter – inhibits or activates purified firefly luciferase, miR-21 counter-screen; AID 588342; Potency, µM (doses to about 57.5 µM), most hits filed as inhibitors; P08659; purified FLuc, Km substrates, luminescence inhibition; actives 6.9% (n = 360,000); note: nearly all actives have a fitted effect of over 55% in size
# Target sequence (P08659 whole entry, looked up): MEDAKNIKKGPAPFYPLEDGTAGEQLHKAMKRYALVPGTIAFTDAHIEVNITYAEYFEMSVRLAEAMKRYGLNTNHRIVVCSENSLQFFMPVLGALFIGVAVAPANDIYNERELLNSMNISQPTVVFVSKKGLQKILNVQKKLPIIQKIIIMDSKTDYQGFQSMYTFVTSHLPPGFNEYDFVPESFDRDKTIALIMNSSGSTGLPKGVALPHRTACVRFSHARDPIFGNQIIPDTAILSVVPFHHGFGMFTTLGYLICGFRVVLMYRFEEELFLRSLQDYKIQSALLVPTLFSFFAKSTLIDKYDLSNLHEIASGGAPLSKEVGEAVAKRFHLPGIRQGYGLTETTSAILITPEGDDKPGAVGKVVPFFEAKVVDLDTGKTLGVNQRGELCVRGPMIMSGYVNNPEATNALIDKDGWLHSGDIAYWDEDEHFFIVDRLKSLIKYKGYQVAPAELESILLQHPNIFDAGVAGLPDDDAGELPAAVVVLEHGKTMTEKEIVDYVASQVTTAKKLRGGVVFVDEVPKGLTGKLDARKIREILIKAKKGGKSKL
#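 Purified P. pyralis luciferase (10nM final) with 10uM D-luciferin and 10uM ATP (Km levels) in 50mM Tris acetate pH 7.5, 10mM Mg acetate, 0.01% Tween-20, 0.05% BSA; qHTS 6-point titration, ~60 µM downward; luminescence read.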
# SMN2 splice enh – enhancers of SMN2 splice variant expression; actives 2.8% (n = 210,000); HEK293 SMN2-luciferase splicing reporter, luminescence, 30-36 h; Potency, µM (highest dose often 46.1 µM), most hits filed as activators; note: nearly all actives have a fitted effect of over 55% in size
#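 qHTS luciferase splicing reporter: luminescence rises when SMN2 exon 7 is included in transfected HEK293 cells. Compound exposure lasted 30-36 h at 37C, with 4.5 mM final sodium butyrate as control, followed by a ONE-Glo read.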
# Rab9 prom act – activates the Rab9 promoter. Huh7 Rab9 promoter-luciferase reporter, luminescence, 24 h. Potency, µM (highest dose often 9.22 µM), usual class: activators. actives 2.8% (n = 320,000). AID 485297; note: nearly all actives have a fitted effect of over 60% in size
#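 Quantitative HTS format; Huh7 Rab9-luciferase reporter cells (1500/well) receive compound 2 h post-plating, incubate 24 h at 37 °C, then get luciferase reagent for 10 min before luminescence reading.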
# A number is an active result; n = inactive; u = inconclusive; x = not tested or not shown; [ ] = another dose, or the depositor's remark. The list is not random: actives were taken first. Their share in the collection is about 7.4%. Calls come from the whole dose curve; as a rule, active = well fitted curve in the direction sought with a large enough effect; inconclusive = small, poorly fitted or top-dose-only effect, or another doubt; inactive = no such curve, though single readings can be large; an effect the other way counts as inactive or inconclusive.
SMILES,NPC1 prom act,ELG1 genotox,FLuc counter,SMN2 splice enh,Rab9 prom act
Cc1cccc(NC(=S)Nc2ccccn2)c1,n,n,u,x,u
NC(=O)c1ccccc1NC(=O)/C=C/c1c(Cl)cccc1Cl,u,n,19µM,n,3.16µM
CC(C)C(=O)Nc1nc(-c2ccc([N+](=O)[O-])cc2)cs1,n,n,u,n,n
O=C(Nc1ccon1)c1ccc2c(c1)OCO2,n,u,u,u,u
COC(=O)c1cc2c(=O)c3ccccc3oc2nc1C,2.24µM,u,10.7µM,x,u
Cc1cc(Cl)ccc1NC(=S)Nc1ccccn1,u,n,n,u,u
COc1ccc(C(=O)Nc2nc3cc4c(cc3s2)OCO4)c(OC)c1,0.79µM,u,0.43µM,x,0.79µM
COc1cc(CCN2C(=O)N[C@@H](c3ccccc3)C(C(C)=O)=C2C)cc(OC)c1OC,x,x,x,n,x
N=C1N=C(N)c2cc3ccccc3cc21,x,x,x,n,x
CCN(CC)CCNC(=S)Nc1ccc(Cl)cc1,n,n,n,n,n
O=c1c2cccnc2[nH]c(=S)n1CCCN1CCN(c2ccc(F)cc2)CC1,n,n,n,7.94µM,n
CCc1ccc2nc(N3CCC(C(=O)O)CC3)sc2c1,x,x,0.213µM,u,x
Nc1[nH]n(-c2ccccc2)c(=O)c1N=Nc1ccccc1,2.5µM,21µM,5.4µM,x,3.5µM
Cc1noc(C)c1-c1ccc2ncnc(NC3CC3)c2c1,x,x,x,7.94µM,x
Cc1ccc(NC(=O)c2ccc3c(c2)NC(=O)CS3)nc1,u,9.2µM,u,x,u
Nc1c(-c2ccc(Cl)cc2)cnc2c(-c3ccccc3)cnn12,0.32µM,1.6µM,0.48µM,x,1.3µM
C(=N\n1cnnc1)/c1ccc(OCc2ccccc2)cc1,n,u,u,n,n
O=C(/C=C(\O)c1ccccc1)C(=O)NNC(=O)c1ccccc1[N+](=O)[O-],n,n,n,x,n
COc1ccc(S(=O)(=O)c2cn(C)c3cc(N4CCCCCC4)c(F)cc3c2=O)cc1,x,x,n,x,x
Cc1ccc(-c2csc(NC(=O)c3ccc(Br)cc3)c2C(=O)O)cc1,2.5µM,n,12µM,x,3.5µM
O=C(CCS(=O)(=O)c1ccccc1)Nc1ccc(-c2nc3ccccc3s2)cc1,1.6µM,u,n,1µM,0.5µM
COc1ccccc1-c1nnc(C2CCN(C(=O)c3cccc(Cl)c3)CC2)o1,x,x,n,n,x
CCOC(=O)C1CCCN(S(=O)(=O)c2ccc(N3CCCCS3(=O)=O)cc2)C1 (configuration not stated),x,x,n,x,x
COc1cc(CCN2C(=O)c3cccc4cccc(c34)C2=O)c(S(=O)(=O)NCCO)cc1OC,n,n,13.5µM,x,n
Cc1ccc(S(=O)(=O)N2CCc3cc(C(=O)N(C)Cc4ccccc4)ccc32)cc1,x,x,n,n,x
SMILES,NPC1 prom act,ELG1 genotox,FLuc counter,SMN2 splice enh,Rab9 prom act
CCOc1ccc(/C=N/NC(=O)c2ccc(CSc3nc4ccccc4[nH]3)cc2)cc1,n,n,6.75µM,n,n
CNc1ncc(C(=O)c2ccc(Cl)c(Cl)c2)s1,3.55µM,u,u,n,u
CCC(Oc1ccccc1)C(=O)Nc1nc2ccccc2[nH]1 (configuration not stated),n,n,u,n,n
CCCCC/C=C\C/C=C\C/C=C\CCCCCCC(=O)NC(C)C(=O)O (configuration not stated),x,x,x,n,x
Cn1c(=O)c2c(SCc3ccccn3)nc(C3CC3)nc2n(C)c1=O,n,16.4µM,n,n,n
O=[N+]([O-])c1ccc(NC(=S)N/C(=N/CS(=O)(=O)c2ccccc2)c2ccccc2)cc1,n,u,u,n,n
COC(=O)c1sc(NC(=O)c2cc(-c3ccccc3)nc3ccccc23)c(C#N)c1C,n,n,u,n,n
O=C(Nc1ccc(SC(F)(F)F)cc1)c1ccccn1,u,2.31µM,0.849µM,2.24µM,1.41µM
O=C(CSc1nc(NS(=O)(=O)c2ccccc2)cc(=O)[nH]1)Nc1ccc(Cl)cc1,n,n,n,x,n
COCc1c(C(=O)N2CCc3ccccc32)oc2ccccc12,n,n,u,x,n
Cc1cc(C)c2sc(NC(=O)c3ccc(N4C(=O)CCC4=O)cc3)nc2c1,n,n,2.4µM,x,n
CSc1ccc(NC(=O)NCc2ccccc2)cc1,4.5µM,u,u,x,4.5µM
N/C(=N\OC(=O)c1cccs1)c1ccccc1,u,u,0.67µM,u,u
CCOc1ccc(CNC(=O)CCC(=O)N2CC3CCCN3c3ccccc32)cc1 (configuration not stated),x,x,n,x,x
COc1ccc2oc(C(=O)OC(C)C(=O)Nc3ccc(N4CCOCC4)cc3)c(C)c2c1 (configuration not stated),n,n,n,x,n
CCc1ccccc1NC(=O)CSc1nc2c(oc3ccccc32)c(=O)n1C,x,x,n,n,x
N[C@@H](Cc1ncccn1)C(=O)O,x,x,x,n[9.22 µM],x
Cc1ccc2nc(NC(=O)CSc3[nH]c(=O)ncc3C)sc2c1,x,x,n,x,x
COc1ccc(CNC(=O)Cn2nc(C(F)(F)F)c3c2CCC3)cc1,n,n,n,11.2µM,n
COc1ccc(C2=NS(=O)(=O)N(C)C(C(=O)Nc3ccc(OC(F)(F)F)cc3)=C2)cc1,x,x,n,x,x
Cc1cccc(-c2cc3c(nn2)-c2ccccc2C3=O)c1,2.2µM,u,0.76µM,10µM,3.5µM
Cc1cc2oc(C(=O)Nc3ccc(S(=O)(=O)Nc4onc(C)c4C)cc3)cc(=O)c2cc1C,x,x,u,n,x
O=C(c1cc2c(ccc3ccccc32)o1)N1CCCCC1,1.3µM,u,2.1µM,x,0.89µM
C/C(=N\NC(=O)COc1ccc(C(C)(C)C)cc1)c1ccccc1,n,n,11µM,n,n
COc1nc(-c2ccccc2)cc(-c2ccc(OC)c(OC)c2)n1,n,n,u,n,n
SMILES,NPC1 prom act,ELG1 genotox,FLuc counter,SMN2 splice enh,Rab9 prom act
CC#CCCCC(=O)Nc1ccccc1C(=O)O,u,u,19µM,u,u
O=C(NCc1ccccc1)Nc1cccn(Cc2c(F)cccc2Cl)c1=O,n,n,13µM,n,n
CC(C)C[C@@H](CC(=O)N[C@@H](CCC(=O)O)CC(=O)O)NC(=O)[C@@H]1CCCC[C@H]1NC(=O)C[C@@H](NC(=O)C[C@H](CO)NC(=O)[C@@H]1CNCC[C@H]1N)C(C)C,x,x,x,n,x
COc1cccc(Nc2nnc(SCC(=O)Nc3sccc3C(N)=O)s2)c1,n,n,11µM,n,n
COc1cccc(/C=N/NC(=O)c2cccs2)c1,u,21µM,5.4µM,x,2.8µM
NC(=O)C1(N2CCCCC2)CCN(c2nc(-c3ccc(Br)cc3)cs2)CC1,n,n,n,n,n
CCOC(=O)c1c(NC(=O)c2cc(C)oc2C)sc(C(=O)Nc2ccc(Cl)cc2)c1C,n,n,17µM,n,n
O=C(Nc1ccc(Br)cc1)c1cc2ccccn2n1,0.56µM,u,0.95µM,x,0.32µM
CN(C)C(=O)c1ccc(NC(=O)COC(=O)/C=C/c2cccs2)cc1,n,n,n,x,n
C[C@H]1CCC(=O)N(CCSc2ccc(Br)cc2)CC1,n,n,u,x,u
